# Measured values as given in ChEMBL document CHEMBL4513216, “Probing the Open Global Health Chemical Diversity Library for Multistage-Active Starting Points for Next-Generation Antimalarials” (ACS Infect Dis, 2020).
# Hit rate of the full screen: of about 69,000 compounds, about 8,600 (12%) showed an effect of 50% or more. What follows is part of a selection rich in strong results, with near analogues and random picks from the rest.
# Tested on: Plasmodium berghei
# Assay: Screen against P. berghei liver stage (PbLuc), transformed with Luciferase, at 10uM
# Type: functional, HepG2
# Settings: tested at 10 uM
row,SMILES,INHIBITION [%]
1,CS(=O)(=O)N1CCC(c2cnc(-c3cn[nH]c3)cn2)CC1,28.9
2,CN1CCN(S(=O)(=O)c2ccc(C(=O)N3CC[C@@H](O)C3)cc2)CC1=O,1.41
3,CC(C)n1cc(CN2CCCN(C(=O)COC3CCCC3)CC2)cn1,45.7
4,CS(=O)(=O)NC1CCCN(C(=O)NCc2cccc(F)c2)C1 (centres undefined),29.4
5,COCCC1CCCCN1C(=O)c1coc(COc2ccccc2F)n1 (centres undefined),29.735
6,COCc1cccc(S(=O)(=O)N2CCSCC2)c1,40
7,COCCC(=O)N1CCN(CC2CC2)c2ccccc21,14.9
8,CCOc1ccc(-c2c(-c3ccccc3)ncn2C2CCNC2)cn1 (centres undefined),24.8
9,CNc1nc(C)c(C(=O)N2C[C@@H]3CC[C@H]2CN(c2cnccn2)C3)s1,-26.1
10,Cn1cnnc1C1CCCN(C(=O)c2ccccn2)C1 (centres undefined),13.6
11,Cn1cccc1C(=O)NCc1cn2c(n1)CN(Cc1cccnc1)CC2,15.8
12,CN(Cc1ccncn1)C(=O)CCc1[nH]nc2c1CCCC2,33.9
13,CN(C)CC(=O)Nc1ccc(C(=O)N(C)CCc2cn[nH]c2)cc1,38.2
14,CC(=O)N1Cc2ccccc2CC2(CCCCN2C)C1 (centres undefined),42.4
15,O=C(NCCCNC(=O)c1cccc(O)c1)Nc1ccc(F)cc1F,-4.74
16,Cc1ccc(C2(O)CCN(C(=O)c3ccc(S(N)(=O)=O)cc3)CC2)nc1,38
17,Cc1nccn1C1CCCN(C(=O)c2cccc(Cn3ccnc3)c2)C1 (centres undefined),-6.14
18,O=C(NCc1cc(-c2ccccc2)no1)NCC1CCCO1 (centres undefined),1.06
19,CC(Cn1cccn1)NCc1nc(-c2cccc(Cl)c2)no1 (centres undefined),26.3
20,CS(=O)(=O)CCN1CCSCC1c1ccc(Cl)cc1 (centres undefined),59.7
21,CS(=O)(=O)NC1CCc2[nH]c(=O)ccc2C1 (centres undefined),30.5
22,CN1CCC(C)(CN(C)C(=O)c2ccc(CCC(C)(C)O)cc2)C1 (centres undefined),1.71
23,CC(C)C(=O)NCC(=O)NCC1CCN(c2cnn(C)c(=O)c2)CC1,26.1
24,Cc1ncn(-c2cc(N3CCN(S(C)(=O)=O)CC3)ncn2)c1C,51.5
25,CC(=O)OC1CN(c2nc3c(Cl)cccc3s2)C1,-56.7
26,COCCN1CCN(Cc2cccnc2)[C@H]2CS(=O)(=O)C[C@H]21,43
27,Cc1cccc(CN2CCC3(CC2)CN(c2cccnc2)C(=O)CO3)n1,30.3

row,SMILES,INHIBITION [%]
1,COc1cccc(OCCNS(C)(=O)=O)c1,-0.614
2,CN1CCC2(CC1)CN(C(=O)c1onc3ccccc13)CCCN2C,24.2
3,Cc1cccc(-c2nnc(C(C)NCCn3cc(C)cn3)o2)c1 (centres undefined),17.9
4,CC(C)C(NCc1ccc(Cn2cncn2)cc1)c1ccc(F)cn1 (centres undefined),71.2
5,CC(C)n1nc(CN2CCOCC2)c2c1CN(C(=O)c1ccno1)C2,62.3
6,c1ccc(CCCN2CCCC2Cn2cncn2)cc1 (centres undefined),-25.9
7,Cc1cnn(C2CCCN(C(=O)c3ccc(Cn4ccnc4)cc3)C2)c1 (centres undefined),16.9
8,CCSCc1cccc(NC(=O)N(C)Cc2ncnn2C)c1,59.7
9,Cc1cnc(N)nc1N1CCN(CCCO)CC1,42.1
10,COc1ccc(Cc2cccc(C3CCN(C)CC3)n2)cc1,43.8
11,O=C(CN1CCCC1Cn1cncn1)NCC1(c2ccccc2)CC1 (centres undefined),89.1
12,Cc1cc(C(=O)N2C[C@@H]3C(CN(C)CCc4ccccn4)[C@@H]3C2)c(C)o1 (some centres undefined),41.5
13,O=C(CCNC(=O)c1ccoc1)Nc1ccc(F)cc1F,59
14,O=C(NC1CCC(O)CC1)c1ccc2nc(-c3ccccc3)cn2c1 (centres undefined),-25.1
15,c1cc(CN2CC[C@@H]3[C@@H](CO[C@H]3CN3CCOCC3)C2)cs1,-20.1
16,CCOC(=O)CNc1nc(C(C)(C)C)nc2c1cnn2C,51.3
17,CC(C)N1[C@@H](C(=O)NCC2CC2)C[C@@H]2CN(Cc3ccco3)C[C@@H]21,-11
18,COc1c(CNCCc2c[nH]c3ccccc23)c(C(C)C)nn1C,22.5
19,CN(C)CCCNCCC(Cc1ccccc1)C1CCOC(C)(C)C1 (centres undefined),56.7
20,CN(C)S(=O)(=O)N1C[C@@H]2CN(Cc3ccoc3)CCO[C@@H]2C1,23.6
21,N#Cc1cccnc1OC1CCN(C(=O)c2cc(C3CC3)on2)CC1,34.3
22,Cn1ccnc1C(=O)N1CCCC(Cn2cc(CO)nn2)C1 (centres undefined),47.6
23,O=C(c1cocn1)N1C[C@H]2CCC[C@@]2(COCc2cccnc2)C1,9.63
24,O[C@@H]1CC(CNCc2ccc(F)cc2)(COc2cccnc2)C[C@@H]1O (some centres undefined),38.1
25,COc1nc2ccn(CCc3cc(O)nc(C)n3)c(=O)c2cc1C#N,58.3
26,Cc1nc(C(C)C)sc1C(=O)NCCNc1ncccn1,26.5
27,Cc1c(-c2ccccc2)nc2c(c(C)c(C)n2CCN(C)C)c1N,-19.4
